Compound activity (PubChem)
The list is not random: actives were taken first. Their share in the collection is about 2.1%.
Platelet DG rel: inhibitors of platelet dense granule secretion, primary screen, cell-based, MLPCN, human platelets. human platelet-rich plasma, SFLLRN dense granule ATP release, luminescence. inhibition, %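 (compounds screened at 7.5 µM in platelet-rich plasma)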. actives 0.22% (n = 300,000). AID 1663, 2009;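 active means mean replicate score, as percent of positive control, at or above 50; inconclusive means mean below 50 but at least one replicate at or above 50; inactive means mean and every replicate below 50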
KLF5 inhibitor: KLF5 expression inhibitors, primary screen, DLD-1 cells, luminescence. DLD-1 KLF5 promoter-luciferase reporter. inhibition, % at 5 µM. actives 0.23% (n = 290,000);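 active means inhibition above a per-plate limit of that plate's mean compound inhibition plus 3 SD, cut at about 60% in these data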;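 further: higher means less KLF5 promoter-driven luciferase light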
Wee1 degr inh: Wee1 degradation inhibitors, primary screen, cell-based, HeLa, Wee1K328M-luciferase, luminescence. Wee1-like protein kinase (Homo sapiens), P30291. HeLa Luc-Wee1K328M stability; 100% = proteasome inhibitor MG132 effect. reporter increase, % at 5 µM. actives 1.2% (n = 220,000);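 active means activation above the mean of all tested compounds plus 3 SD, set per screening run, cut at about 8.8% in these data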;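 further: cells exposed to compound for 20 h before luminescence read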
Target sequence (P30291 whole entry K328M): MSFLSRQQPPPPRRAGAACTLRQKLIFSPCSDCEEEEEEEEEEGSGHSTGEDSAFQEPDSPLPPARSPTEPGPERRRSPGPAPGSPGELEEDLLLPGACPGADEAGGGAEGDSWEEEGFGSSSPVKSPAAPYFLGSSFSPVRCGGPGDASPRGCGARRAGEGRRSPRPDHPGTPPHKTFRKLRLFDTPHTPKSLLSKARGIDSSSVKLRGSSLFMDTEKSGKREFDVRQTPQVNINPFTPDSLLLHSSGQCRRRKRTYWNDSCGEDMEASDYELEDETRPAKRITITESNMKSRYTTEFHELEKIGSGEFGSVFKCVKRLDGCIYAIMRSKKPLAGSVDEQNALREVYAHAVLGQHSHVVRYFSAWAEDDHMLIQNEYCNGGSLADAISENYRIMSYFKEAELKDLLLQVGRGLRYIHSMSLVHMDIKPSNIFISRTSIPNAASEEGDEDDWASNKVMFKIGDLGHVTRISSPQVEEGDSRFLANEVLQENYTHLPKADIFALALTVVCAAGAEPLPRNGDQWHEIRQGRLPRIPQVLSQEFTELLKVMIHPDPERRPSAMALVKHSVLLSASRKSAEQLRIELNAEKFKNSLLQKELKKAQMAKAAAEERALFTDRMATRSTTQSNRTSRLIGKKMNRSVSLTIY
aSyn 5UTR inh: MLPCN primary screen, SNCA 5' untranslated region. alpha-synuclein 5'UTR reporter, inhibitor activity. actives 0.82% (n = 300,000). inhibition, % (tested at 7.5 µM); in the data active means inhibition above about 60%; inconclusive means no clear call, values can overlap the other calls;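 further: H4 neuroglioblastoma cells stably carrying SNCA 5'UTR luciferase fusion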
HIF act: HIF pathway transcriptional activators, primary screen, cell-based, U2OS HRE-luciferase, luminescence; U2OS HRE-luciferase reporter; normalized: DMSO 0%, desferrioxamine 100%; activation, % at 7.5 µM (by protocol); actives 0.32% (n = 300,000);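 active means mean activation of at least 10% of the iron chelator positive control signal, with at least half of replicates also reaching 10%; inconclusive means mean and replicate majority disagree about reaching 10%; inactive means mean and most replicates under 10%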
Wee1 degr conf: Wee1 degradation inhibitors, confirmation, cell-based, HeLa, Wee1K328M-luciferase, luminescence, triplicate; shares compounds with Wee1 degr inh; HeLa Luc-Wee1K328M degradation; vehicle 0%, proteasome-blocked wells 100%; activation, % at 5 µM; actives 4% (n = 1,100); AID 1410, 2008; in the data active means activation above about 8.9%
Each line names hits and unclear results; the compound was inactive in the other large screens (follow-up assays come after a bar, where shown).

CC1CCN(S(=O)(=O)c2cnc[nH]2)CC1	none (no result: Wee1 degr inh)
C=CCN(c1ccccc1)S(=O)(=O)c1cccc(C(=O)NC2CCC(O)CC2)c1 (centres undefined)	none (no result: KLF5 inhibitor, Wee1 degr inh)
Cn1cc(Br)c(C(=O)NC2C3CC4CC(C3)CC2C4)n1 (centres undefined)	Wee1 degr inh 12.1 | Wee1 degr conf inactive
CCc1ccccc1NC(=O)CN(c1ccc(OC)cc1OC)S(=O)(=O)c1ccccc1	none (no result: Wee1 degr inh)
CCn1cc(CN2CCC(n3nccc3NC(=O)C3CCCC3)CC2)cn1	none (no result: Wee1 degr inh)
O=C(CN1C(=O)c2ccccc2C1=O)Nc1ccccc1	none (no result: Wee1 degr inh)
CC(CC(=O)NNC(=O)c1ccncc1)c1ccccc1 (centres undefined)	none (no result: KLF5 inhibitor, Wee1 degr inh)
Cc1nn(-c2ccccc2)c(C)c1-c1cc(C(=O)N/N=C/c2cccnc2)[nH]n1	Wee1 degr inh 19.4 | Wee1 degr conf inactive
CCOC(=O)c1ccccc1NC(=S)N1CC(C)CC(C)C1 (centres undefined)	Wee1 degr inh 14.9 | Wee1 degr conf inactive
CN(CCCNC(=O)CCc1cn(C)c2ccccc12)C1CCCCC1	none (no result: Wee1 degr inh)
COc1cc(SC)ccc1C(=O)Nc1ccc2c(c1)OCO2	Wee1 degr inh 13 | Wee1 degr conf inactive
COc1ccc(NC(=S)c2ccc(N(C)C)cc2)cc1	Wee1 degr inh 13, HIF act 36 | Wee1 degr conf inactive
CC(O)(CS(=O)(=O)Cc1ccccc1)c1ccccc1 (centres undefined)	none (no result: Wee1 degr inh)
CCOC(=O)c1sc(NC(=O)CNC(=O)Cn2cnc3sc(C)c(C)c3c2=O)nc1C	Wee1 degr inh 11 | Wee1 degr conf inactive
COc1ccccc1N(CC(=O)NCCSc1ccccc1)S(C)(=O)=O	none
O=C(Nc1cccc(-c2cscn2)c1)C1CCN(Cc2ccccn2)CC1	none (no result: Wee1 degr inh)
O=C(Oc1c(-c2ccccc2)c(=O)n2c3c(cccc13)CC2)c1ccccc1	none
CC(C)/C=N/Nc1nc2c(c(=O)n(C)c(=O)n2C)n1C	Wee1 degr inh 12 | Wee1 degr conf inactive
CC(Oc1ccc2ccc(=O)oc2c1)C(=O)NC1CC(C)(C)NC(C)(C)C1 (centres undefined)	none (no result: Wee1 degr inh)
Cc1ccc(C(=O)NC2CC(C)(C)NC(C)(C)C2)cc1C	Wee1 degr inh 11.9 | Wee1 degr conf inactive
O=C(NCCc1c[nH]c2ccccc12)C1CCC(=O)N(CCc2cccc(F)c2)C1 (centres undefined)	none (no result: Wee1 degr inh)
Cc1ccsc1/C=C1\CCc2ccccc2C1=O	Platelet DG rel 63.6, Wee1 degr inh 16.0 | Wee1 degr conf inactive
CCN(CC)CCn1c(NC(=O)c2ccc(C(F)(F)F)cc2)nc2ccccc21	Wee1 degr inh 13 | Wee1 degr conf inactive
O=C(CC1C(=O)N(c2ccccc2)C(=S)N1c1ccccc1)c1ccc(Br)cc1 (centres undefined)	Wee1 degr inh 67 | Wee1 degr conf inactive
COc1ccccc1-c1nnc(-c2ccc(N3CCOCC3)cc2)o1	Wee1 degr inh 14.5 | Wee1 degr conf inactive
COCCn1c(SCC(=O)Nc2ccc(F)cc2)nc2c(oc3ccccc32)c1=O	Wee1 degr inh 11.4 | Wee1 degr conf inactive
CCc1cc2cc(C)cc(C)c2nc1SCC(=O)Nc1cc(C)on1	Wee1 degr inh 11 | Wee1 degr conf inactive
O=C(O)/C=C/C(=O)Nc1ccc(OC(F)F)cc1	none
Cc1ccc(S(=O)(=O)N(C)CCCC(=O)NC(C)(C)C)cc1	Wee1 degr inh 12 | Wee1 degr conf inactive
CCOC(=O)c1c(-c2ccccc2)oc2ccc(OC(C)=O)cc12	Wee1 degr inh 13.3 (no result: HIF act) | Wee1 degr conf inactive
COc1ccc(NC(=O)C(=O)NCC2CCCN2S(=O)(=O)c2cc(C)ccc2C)cc1 (centres undefined)	none (no result: KLF5 inhibitor, Wee1 degr inh)
O=C(O)c1cc2c(s1)-c1ccccc1CC2	none
O=S(=O)(c1ccc(Oc2ncnc3scc(-c4ccccc4)c23)cc1)N1CCOCC1	Wee1 degr inh 18.5 | Wee1 degr conf inactive
FC(F)(F)c1cc(-c2cccs2)nc2nc(N3CCOCC3)sc12	Wee1 degr inh 12.2 | Wee1 degr conf inactive
COc1ccccc1CNC(=O)C1(NC(=O)Nc2ccc(C)cc2)CCCCC1	Wee1 degr inh 11.1 | Wee1 degr conf inactive
NNC(=O)CN1C(c2ccccc2Br)=Nc2ccc(Br)cc2C1c1ccccc1 (centres undefined)	Wee1 degr inh 11 | Wee1 degr conf inactive
CNS(=O)(=O)c1cccc(C(=O)OCC(=O)Nc2ccc(Cl)cn2)c1	Wee1 degr inh 12.0 | Wee1 degr conf inactive
CSCCC(NC(=O)c1ccco1)c1nc2ccccc2[nH]1 (centres undefined)	none (no result: Wee1 degr inh)
CCNc1nc(N)nc(-c2cc(Cl)ccc2O)n1	none
O=C(NCCc1ccc(F)cc1)c1ccncc1	none (no result: Wee1 degr inh)
COc1cc(C(=O)c2c(C)c(CCC#N)n3ccccc23)cc(OC)c1OC	none
COc1cccc(NC(=O)CN(C)C(=O)CC2CC3CCC2C3)c1 (centres undefined)	none (no result: KLF5 inhibitor, Wee1 degr inh)
NC(=O)N/N=C/c1cn(-c2ccccc2)nc1-c1cccs1	Wee1 degr inh 16 | Wee1 degr conf inactive
CN1CCN(C(=S)SCc2nc(N)nc(Nc3ccc(F)cc3)n2)CC1	none
Cc1c(C)c2ccc(OCC(=O)N3CCN(c4ccc(F)cc4)CC3)c(C)c2oc1=O	none (no result: Wee1 degr inh)
COc1ccc(S(=O)(=O)N2CCCCCC2)cc1C(=O)OCC(=O)NC(N)=O	none
COc1cc(C)ccc1OCc1cc(C(=O)NCCN2CCOCC2)no1	none (no result: Wee1 degr inh)
O=CN1CCN(C(=O)c2ccc(-c3nc4ccccc4s3)s2)CC1	Wee1 degr inh 17 | Wee1 degr conf inactive
CCOc1ccc(CN(C)C(=O)CCN2C(=O)c3ccccc3C2=O)cc1OC	none (no result: Wee1 degr inh)
CC(=O)c1ccc(OCc2cc(C(=O)N3CCN(C4CCCC4)C(=O)C3)no2)cc1	none (no result: Wee1 degr inh)
COc1ccccc1C(=O)N/N=C(\C)c1cccnc1	none (no result: KLF5 inhibitor, Wee1 degr inh)
O=C(Cc1ccc(Cl)cc1)Nc1ccc(S(=O)(=O)Nc2cnc3ccccc3n2)cc1	Wee1 degr inh 11.5 | Wee1 degr conf inactive
CS(=O)(=O)N(CC(=O)N1CCN(Cc2ccccc2)CC1)c1cccc(F)c1	none (no result: Wee1 degr inh)
Cc1cc(C)c2c(N)c(C(=O)C(C)(C)C)sc2n1	Wee1 degr inh 13 | Wee1 degr conf inactive
COC(=O)/C(=C(O)\C=C\c1ccccc1[N+](=O)[O-])c1nc2ccccc2[nH]1	none (no result: Wee1 degr inh)
O=C(CS(=O)(=O)c1ccccc1)N1CCc2ccccc21	Wee1 degr inh 12.2 | Wee1 degr conf inactive
NC(=O)C1=C[C@H](c2csc3ccccc23)C[C@H](OCCCCO)O1	Wee1 degr inh 11.1 | Wee1 degr conf inactive
O=S(=O)([N-]c1nc2ccccc2nc1-[n+]1ccc(CCCc2ccccc2)cc1)c1cccs1	none
